Test results taken from PubChem BioAssay (Tox21).
Where “and” joins values, the source holds several entries; their conditions need not be identical. Equal values may be shown once. Results filed as inconclusive are left out. A structure can be active in one record and inactive in another. Calls of active or inactive are those of the source. Unless noted, calls come from the whole dose curve; as a rule, active = well fitted curve in the direction sought with a large enough effect in the repeat runs; inconclusive = weak or mixed curves; inactive = no such curve, though single readings can be large; an effect the other way counts as inactive or inconclusive.

Assays:
[1] = qHTS assay to identify small molecule agonists of the NFkB signaling pathway (AID 1159509; active = well fitted curve in the direction sought with a large enough effect in the signal ratio in the repeat runs, not every such curve was filed as active; the % refers to the signal ratio; note: series mostly up to about 61 µM)
Method in brief: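 ME-180 NFkB-bla, 2,000 cells/well, overnight plating; cpd pinned in DMSO, 5 h 37 C; B/G FRET substrate 1.5 h RT; ex 405, em 460/530 nm.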

[2] = qHTS assay to identify small molecule agonists of the endoplasmic reticulum stress response signaling pathway (AID 1159516; active = well fitted activation curve with a large enough effect in the signal ratio in the repeat runs, not every such curve was filed as active; the % refers to the signal ratio)
Method in brief: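 Read-out is beta-lactamase cleavage of a FRET substrate (405 nm excitation; 460 and 530 nm emissions) in ESRE-bla HeLa cells after a 5 hr compound exposure at 37 C. Substrate incubation ran 2 hr at room temperature.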

[3] = qHTS assay to identify small molecule antagonists of the retinoid-related orphan receptor gamma (ROR-gamma) signaling pathway - cell viability counter screen (AID 1159520); note: nearly all actives have a fitted effect of over 50% in size; note: potency is the fitted concentration of half-maximal effect
Method in brief: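 Tet-on ROR gamma CHO cells (1,000/well) were plated 4 hr, given compounds in DMSO for 2 hr at 37 C, then induced with 1 uM final doxycycline for 16 hr. Viability was read as ATP by CellTiter-Glo luminescence after 30 min.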

[4] = target: Nuclear receptor ROR-gamma (Homo sapiens) (UniProt P51449); assay: qHTS assay to identify small molecule antagonists of the retinoid-related orphan receptor gamma (ROR-gamma) signaling pathway (AID 1159521; note: nearly all actives have a fitted effect of over 50% in size; note: potency is the fitted concentration of half-maximal effect)
Method in brief: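 Readout: ONE-Glo luciferase luminescence, 30 min at room temperature. System: Tet-on RORγ CHO, RORE-LUC. Sequence: compound 2 h, doxycycline 1 uM final, 16 h at 37 C.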

[5] = qHTS assay to identify small molecule agonists of the AP-1 signaling pathway - cell viability counter screen (AID 1159525; calls by dose curve; note: nearly all actives have a fitted effect of over 55% in size)
Method in brief: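 ME-180 AP-1-bla, 2500 cells/well, Opti-MEM + 0.5% dialyzed FBS; overnight 37 °C; cpd 15-pt titration, 5 h 37 °C; CellTiter-Glo 30 min RT; luminescence read; normalised to TOAB and DMSO controls.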

[6] = qHTS assay to identify small molecule agonists of the vitamin D receptor (VDR) signaling pathway - cell viability counter screen (AID 743224); note: nearly all actives have a fitted effect of over 50% in size; note: potency is the fitted concentration of half-maximal effect
Method in brief: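 Luminescence from CellTiter-Glo, read after 30 min at room temperature, reports viability of VDR-bla cells treated with compounds for 16 h at 37C in the wells used for the beta-lactamase FRET read.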

[7] = qHTS assay to identify small molecule agonists of the endoplasmic reticulum stress response signaling pathway - cell viability counter screen (AID 1159517; calls by dose curve; note: nearly all actives have a fitted effect of over 50% in size; note: potency is the fitted concentration of half-maximal effect)
Method in brief: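 CellTiter-Glo was added to wells already read for beta-lactamase FRET, and luminescence was recorded 30 min later. Cells: ESRE-bla HeLa, 1,500 per well, compound exposure 5 hr at 37 C.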

[8] = qHTS assay to identify small molecule agonists of the AP-1 signaling pathway (AID 1159526; calls by dose curve)
[9] = qHTS assay to identify small molecule antagonists of the vitamin D receptor (VDR) signaling pathway - cell viability counter screen (AID 743225); note: nearly all actives have a fitted effect of over 50% in size
Method in brief: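 Cytotoxicity toward the VDR-bla HEK 293T line was scored by ATP-based CellTiter-Glo luminescence, read in the wells already used for the beta-lactamase readout after 16 h compound treatment under 3 nM 1-alpha,25-dihydroxyvitamin D3 stimulation.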

[10] = qHTS assay to identify small molecule agonists of the NFkB signaling pathway - cell viability counter screen (AID 1159515; calls by dose curve; note: series mostly up to about 61 µM; nearly all actives have a fitted effect of over 55% in size)
Method in brief: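 Luminescence from CellTiter-Glo (30 min, room temperature) gives viability, measured in the same wells as the beta-lactamase reporter read. Cells were NFkB-bla ME-180, 2,000 per well, treated 5 hr with compounds.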

Measured: Potency

O=[N+]([O-])C(Br)(CO)CO
inactive: [1] | [2] | [5]
active: [3] 43.3 µM | [4] 48.6 µM

CCOP(=S)(OCC)SCn1nnc2ccccc2c1=O
active: [6] 54.9 µM
inactive: [1] | [7] | [3] | [5] | [8]

C=CC[C@]1(O)CC[C@H]2[C@@H]3CCC4=CC(=O)CCC4=C3C=C[C@@]21C
active: [4] 2.98 µM
not listed: [2] | [3] | [10]
inactive: all other assays above

[CH3][Sn]([CH3])([Cl])[Cl]
active: [4] 4.93 µM and 6.86 µM
not listed: [3] | [8] | [10]
inactive: all other assays above

Clc1cccc(SC2CCNCC2)n1
not listed: [2] | [10]
inactive: all other assays above

c1cc2ccc3cccc4ccc(c1)c2c34
inactive: [1] | [3] | [8]

C=CCC1([C@H](C)CCC)C(=O)NC(=O)NC1=O
not listed: [2] | [4] | [10]
inactive: all other assays above

O=C(CCl)c1ccc(Cl)cc1Cl
inactive and 18.8 µM (active): [6]
inactive: [9] | [1] | [5]
active: [7] 10.7 µM | [3] 11.9 µM | [4] 10.6 µM

OCCCBr
inactive: [6] | [1] | [3] | [5]

O=C(CBr)Nc1ccc(Cl)cc1C(=O)c1ccccc1F
active: [7] 23.9 µM
inactive: [6] | [1] | [3] | [4] | [5]

CCOP(O)OCC
not listed: [2] | [9] | [10]
inactive: all other assays above

N#CCc1ccccc1
not listed: [2] | [10]
inactive: all other assays above

CCOP(=O)(OCC)SCCSCC
not listed: [4] | [10]
inactive: all other assays above

CC1(C)CCC(Cc2ccc(Cl)cc2)C1(O)Cn1cncn1 (configuration not stated)
inactive: [6] | [1] | [7]
active: [4] 54.5 µM

CC(C)(C)C(O)C(Oc1ccc(Cl)cc1)n1cncn1 (configuration not stated)
inactive: [9] | [1] | [3] | [5]

Cc1ccc(-c2c(Cl)nc(C#N)n2S(=O)(=O)N(C)C)cc1
inactive: [9] | [1] | [2] | [7] | [5]

O=S(=O)(O)C(F)(F)C(F)(F)C(F)(F)C(F)(F)F
inactive: [1] | [3] | [4] | [8]

C=CC(=O)NCNC(=O)C=C
inactive: [6] | [1] | [7] | [3] | [5] | [8]

CCCCCCC#N
inactive: [6] | [1] | [7] | [3] | [5] | [8]

CCn1cc[n+](C)c1
not listed: [1] | [2] | [4]
inactive: all other assays above

O=[N+]([O-])c1cc(C(F)(F)F)cc([N+](=O)[O-])c1Cl
not listed: [2] | [10]
inactive: all other assays above

c1ccoc1
not listed: [2] | [9] | [10]
inactive: all other assays above

CO/N=C(/C(=O)OC)c1ccccc1COc1ccccc1C
inactive: [1] | [7] | [5] | [8]

O=C(Nc1ccccc1)Nc1cnns1
not listed: [7] | [10]
inactive: all other assays above

O=NN1CCNCC1
inactive: [6] | [1] | [7] | [3] | [5] | [8]
